High-throughput results: PubChem BioAssay, several laboratories
HNF4A DNA FP – change in binding of human HNF4 alpha to DNA; HNF4a-FITC DNA binding, fluorescence polarization, 1 h; actives 0.3% (n = 360,000); activity change, % at 10 µM; AID 1224865; P41235; in the data active = activity change above about 30%, passing the limit was not always enough
Target sequence (P41235 whole entry, looked up): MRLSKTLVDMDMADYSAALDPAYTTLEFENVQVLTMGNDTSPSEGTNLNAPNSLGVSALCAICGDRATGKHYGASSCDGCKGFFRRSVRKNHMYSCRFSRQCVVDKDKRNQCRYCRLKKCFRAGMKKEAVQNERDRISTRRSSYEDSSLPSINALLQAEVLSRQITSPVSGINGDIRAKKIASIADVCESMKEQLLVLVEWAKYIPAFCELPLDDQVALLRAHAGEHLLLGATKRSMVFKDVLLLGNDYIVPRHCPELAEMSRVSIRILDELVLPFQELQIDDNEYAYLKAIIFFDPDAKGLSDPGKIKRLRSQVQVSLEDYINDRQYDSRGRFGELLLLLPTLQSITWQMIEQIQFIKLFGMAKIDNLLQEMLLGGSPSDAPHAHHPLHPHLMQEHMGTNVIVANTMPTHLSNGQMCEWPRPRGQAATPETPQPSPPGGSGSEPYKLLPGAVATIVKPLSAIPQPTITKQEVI
Rpn11 inh – inhibitors of human proteasome Rpn11; O00487; human 26S proteasome, Ub4-pepOG fluorescence polarization; 20S core pre-blocked with epoxomicin; inhibition, % at 20 µM; actives 0.59% (n = 360,000); AID 588493;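 active = inhibition at 20 µM, scaled to each plate's controls, above about 33%, limit read from the data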
TPT1 inhibitor – C. albicans TPT1 enzyme inhibition; recombinant caTPT1, FP RNA substrate dephosphorylation; inhibition, % at 5 µM; actives 0.81% (n = 300,000); AID 1962;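 active = inhibition above the mean of all tested compounds plus 3 SD, set per screening campaign, cut at about 24% in these data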;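 note: plate controls were DMSO alone for no effect and ferristatin control at 100 nM for full effect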
Myeloid diff 2 – promotes myeloid progenitor differentiation; calls only at 10 µM; ER-HoxA9 myeloid progenitors, lysozyme-GFP differentiation, flow cytometry; AID 624256; actives 1% (n = 360,000);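 active = normalized GFP-positive differentiation at or above the plate's own cutoff, the solvent-only control mean plus 3 SD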;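 note: cells exposed to compound for four days before flow analysis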
caTPT1 confirm – TPT1 (C. albicans) inhibition, confirmation; shares compounds with TPT1 inhibitor; recombinant caTPT1, fluorescence polarization, RNase T1 coupled; inhibition, % at 5 µM; actives 74% (n = 2,400); AID 2149;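 active = inhibition above the primary screen limit, the mean inhibition of all tested compounds plus 3 SD, cut at about 25% in these data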
RNase T1 counter – blocks Aspergillus oryzae RNase T1, a TPT1 counter-screen. shares compounds with TPT1 inhibitor. RNase T1 cleavage, fluorescence polarization, 1536-well. inhibition, % at 5 µM. actives 83% (n = 2,400);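 active = inhibition above the solvent-only control well mean plus 3 SD, limit set per screening run, cut at about 23% in these data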;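 note: plate controls were DMSO wells with enzyme for no effect and wells without RNase T1 for full effect; inhibitors block cleavage so intact labeled substrate keeps polarization high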
* hit, by the source's call. Most compounds without a hit are left out; they make up all but 2.1% or so of the library.

Screening Cc1ccc(SCC(=O)OCC(=O)NC(C)c2ccc(F)cc2)cc1 (configuration not stated) returned HNF4A DNA FP -1.4, Rpn11 inh -2.3 and Myeloid diff 2 inactive.
For Oc1ccc2ccccc2c1C=Nc1ccc(N2CCOCC2)cc1 the results were TPT1 inhibitor 76.5*, caTPT1 confirm 67.1* and RNase T1 counter 85.8*.
Screening COc1ccc(C(=O)OCC(N)=O)cc1[N+](=O)[O-] returned HNF4A DNA FP 0.0, Rpn11 inh 3.4, TPT1 inhibitor 1.6 and Myeloid diff 2 inactive.
`COc1ccc(O)c(C(=O)c2cc(C#N)c(=O)n(-c3ccc(Cl)cc3)c2)c1` gave HNF4A DNA FP 28.9, TPT1 inhibitor 48.0*, Myeloid diff 2 inactive, caTPT1 confirm 61.7* and RNase T1 counter 59.7*.
CCN(CC)CCNc1nc(-c2cccs2)c(CC(=O)O)s1 was read as HNF4A DNA FP 2.5, Rpn11 inh 15.9, TPT1 inhibitor 28.6*, Myeloid diff 2 inactive, caTPT1 confirm 5.5 and RNase T1 counter 7.3.
For COc1ccc(CN2C(=O)c3ccccc3C(/C=N/OCc3ccc(Cl)cc3)C2=O)cc1 (configuration not stated) the results were HNF4A DNA FP 1.7, Rpn11 inh 8.7, TPT1 inhibitor 42.9*, Myeloid diff 2 inactive, caTPT1 confirm 64.7* and RNase T1 counter 74.9*.
`COc1ccc(-c2ccc(-c3noc(-c4ccccc4C)n3)c(OC)n2)cc1` gave HNF4A DNA FP 10.6, Rpn11 inh 20.5, TPT1 inhibitor 7.7 and Myeloid diff 2 inactive.
Screening Cc1ccc(-c2nnn(CC(=O)N(CC(=O)NC(C)C)c3cnc4ccccc4c3)n2)o1 returned HNF4A DNA FP -3.5, Rpn11 inh 1.1, TPT1 inhibitor 2.8 and Myeloid diff 2 inactive.
COc1ccc(-n2cc(C(=O)c3cc(Cl)ccc3O)cc(C#N)c2=O)cc1 was read as HNF4A DNA FP 8.3, Rpn11 inh 28.3, TPT1 inhibitor 11.2 and Myeloid diff 2 inactive.
CCOc1ccc(N2C(=O)/C(=C/c3cc(OC)c(OC)c(OC)c3)N(CC(=O)OC)C2=S)cc1 was read as HNF4A DNA FP 0.1, Rpn11 inh -0.5, TPT1 inhibitor 3.5 and Myeloid diff 2 inactive.
Cc1ccc(S(=O)(=O)c2cc3c(=O)n4ccccc4nc3n(Cc3ccco3)c2=N)cc1C was read as TPT1 inhibitor 25.0*, caTPT1 confirm 18.4 and RNase T1 counter 20.7.
For Cc1cc(C)c2cc3c(N)c(C(=O)N4CCOCC4)sc3nc2c1 the results were HNF4A DNA FP 4.0, Rpn11 inh 4.9, TPT1 inhibitor -0.6 and Myeloid diff 2 inactive.
Screening O=[N+]([O-])c1ccc(N/N=C/c2cccc(O)c2O)cc1 returned HNF4A DNA FP 21.2, Rpn11 inh 16.8, TPT1 inhibitor 51.0*, Myeloid diff 2 inactive, caTPT1 confirm 59.7* and RNase T1 counter 74.2*.
For O=C(NN1C(=O)/C(=C/c2ccc(O)c(O)c2)SC1=S)c1ccccc1 the results were HNF4A DNA FP 33.1, TPT1 inhibitor 31.3*, Myeloid diff 2 inactive, caTPT1 confirm 43.8* and RNase T1 counter 57.0*.
O=C1c2ccccc2S(=O)(=O)c2cc(N3CCC4(CC3)OCCO4)ccc21 was read as TPT1 inhibitor 30.4*, caTPT1 confirm 45.2* and RNase T1 counter 55.9*.
O=c1cc(C(F)(F)F)nc(-n2[nH]c3c(c2=O)CCCC3)[nH]1 was read as HNF4A DNA FP 4.0, Rpn11 inh 1.0, TPT1 inhibitor 33.3*, Myeloid diff 2 inactive, caTPT1 confirm 15.6 and RNase T1 counter 28.2*.
CCN(CC(=O)NC1CCS(=O)(=O)C1)S(=O)(=O)c1ccc(C)c(C)c1 (configuration not stated) was read as HNF4A DNA FP 0.7, Rpn11 inh -10.1, TPT1 inhibitor 0.3 and Myeloid diff 2 inactive.
`CN(Cc1ccccc1)C(=O)CSc1n[nH]c(N)n1` gave HNF4A DNA FP -0.1, Rpn11 inh -0.8, TPT1 inhibitor -1.0 and Myeloid diff 2 inactive.
Screening CN1/C(=C\C(=O)Nc2ccc(Br)cc2)C(C)(C)c2ccccc21 returned HNF4A DNA FP -2.8, Rpn11 inh 1.6, TPT1 inhibitor -0.7 and Myeloid diff 2 inactive.
